# Shown are actives, neighbours in structure and some others; about 3.2% of the full set was active somewhere.
# Dyrk1A ADPGlo: rat Dyrk1A kinase inhibitors, primary screen, biochemical, single point, plate reader; ADP-Glo luminescence, NFATc1 peptide; inhibition, % at 12.5 µM; actives 0.43% (n = 310,000); AID 504441, 2011; in the data active = inhibition above about 50%;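 note: plate controls were vehicle with enzyme for no effect and no enzyme for full effect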
# CDK5 inh: inhibitors of human CDK5/p35 kinase, primary screen, biochemical, single concentration | Cyclin-dependent kinase 5 (Homo sapiens) + Cyclin-dependent kinase 5 activator 1 (Homo … | Recombinant CDK5/p35, ADP-Glo luminescence, 60 min | inhibition, % at 10 µM | actives 0.01% (n = 330,000);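 active = highest replicate inhibition of at least 50% and at least 75% of replicates reaching 50%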;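 note: plate controls were DMSO neutral control for no effect and GW8510 at 10 µM for full effect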
# esBAF inh: Bmi1 luciferase reporter increase in mESCs, primary screen, esBAF inhibitor project, mouse ES cells, Bmi1 luciferase knock-in, single point | 24 h; 100% = twice the neutral-well signal | reporter increase, % at 12.5 µM | actives 2% (n = 350,000); in the data active = activation above about 40%;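 note: 0% = median of the plate's neutral control wells and 100% = double that signal; a rise in the Bmi1 reporter signal indicates esBAF inhibition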
# dFosB activator: activators of delta FosB homodimer, primary screen, biochemical, fluorescence polarization, TAMRA-CDK5 oligo, single point; actives 0.99% (n = 340,000); purified delta FosB; percent of positive-control signal above neutral wells; activation, % at 25 µM; Protein FosB (Mus musculus), P13346; AID 493131, 2011;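 active = mean activation above about 17%, with every replicate also reaching it, limit read from the data, passing the limit was not always enough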
# Target sequence (P13346 whole entry, looked up): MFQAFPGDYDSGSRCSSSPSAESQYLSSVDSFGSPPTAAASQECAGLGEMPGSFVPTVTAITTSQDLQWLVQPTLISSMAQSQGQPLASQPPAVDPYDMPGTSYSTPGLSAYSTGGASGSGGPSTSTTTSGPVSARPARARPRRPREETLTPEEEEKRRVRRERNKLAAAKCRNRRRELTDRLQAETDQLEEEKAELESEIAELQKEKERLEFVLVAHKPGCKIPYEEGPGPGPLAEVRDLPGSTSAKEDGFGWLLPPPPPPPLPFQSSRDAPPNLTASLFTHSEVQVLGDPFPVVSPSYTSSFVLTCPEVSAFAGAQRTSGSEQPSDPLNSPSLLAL
# Rtt109 Vps75: inhibitors of C. albicans Rtt109/Vps75 HAT, primary screen, biochemical, ThioGlo CoA-SH fluorescence, plate reader; AID 540336, 2011; actives 0.16% (n = 330,000); purified Rtt109/Vps75, 4 h; inhibition, % at 34.9 µM;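 active = inhibition of at least 50% in every replicate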
# SMARCA2 act: SMARCA2 (BRM) function activators, primary screen, cell-based, luminescence, high throughput; actives 1% (n = 370,000); activation, % at 9.1 µM; MG213 cells, MMTV-luciferase reporter, dexamethasone, overnight; AID 652017, 2013; in the data active = activation above about 7.8%;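 note: 0% = vehicle wells and 100% = reference activator wells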
# * = called active by the depositor; . = no result shown.
SMILES,Dyrk1A ADPGlo,CDK5 inh,esBAF inh,dFosB activator,Rtt109 Vps75,SMARCA2 act
COc1cc(C)ccc1OCc1cc(C(=O)NCc2ccncc2)no1,1,-3,52*,-9,-5,7
C[C@@H]1CN([C@@H](C)CO)C(=O)CCCn2cc(nn2)CO[C@H]1CN(C)Cc1ccc2cccnc2c1,.,.,-4,.,.,.
CCOC(=O)C1=C(C)c2ccccc2OC1(CC)C(=O)OCC (stereo unspecified),1,0,-5,-17,-20,-1
COc1ccc(-n2nc3cc(N)c(Br)cc3n2)cc1,.,-1,57*,0,4,3
Cc1ccc(C(=O)Nc2ccc3c(c2)OCO3)cc1S(=O)(=O)N1CCCC1,1,0,79*,5,-1,0
Cc1ccc(-c2[nH]n3c(=O)c4c(nc3c2C)CCCC4)cc1,-4,-2,53*,-4,1,1
CCCC#Cc1cnc2c(c1)C(=O)N([C@@H](C)CO)C[C@@H](C)[C@@H](CN(C)C(=O)C1CCCCC1)O2,.,.,-6,.,.,.
Cc1ccc(NC(=O)c2cc(-n3cnnc3)ccc2Cl)cc1,3,0,3,5,-5,3
NC(=O)C1=C[C@H](C2CCCCC2)C[C@H](OCc2ccc(CO)cc2)O1,7,-1,73*,-6,-3,4
C[C@@H]1CCCCO[C@@H](CN(C)C(=O)Cc2ccccc2)[C@H](C)CN([C@@H](C)CO)C(=O)c2cc(NC(=O)Nc3cccc4ccccc34)ccc2O1,.,.,9,.,.,.
COCc1cn(CC[C@H]2CC[C@H](NC(=O)Nc3ccccc3)[C@H](CO)O2)nn1,.,.,-1,.,.,.
O=C(COC(=O)c1cccc(-n2cnnn2)c1)c1ccc(Br)cc1,9,0,49*,-12,1,4
O=C(Nc1cccc(-c2ccc(N3CCOCC3)nn2)c1)c1ccccc1,-1,1,34,-6,2,8
C[C@@H]1CCCCO[C@H](CN(C)S(C)(=O)=O)[C@@H](C)CN([C@@H](C)CO)C(=O)c2cc(N(C)C)ccc2O1,.,.,-1,.,.,.
O=C(O)CSCC(=O)Nc1cc(C(F)(F)F)ccc1Cl,.,6,7,-7,66*,-1
CC(C)OC(=O)c1cc2ccccc2[nH]1,-2,1,66*,-6,2,1
O=C(Nc1ccon1)c1ccc(Cl)s1,10,0,25,-7,8,1
CCOC(=O)/C=C/S(=O)(=O)c1ccc(NC(C)=O)cc1,5,1,-25,3,124*,-12
CCn1c2ccccc2c2cc(/C=N/n3cnnc3)ccc21,4,-1,2,-3,23,2
CC(=O)N[C@@H]1CC[C@@H](CC(=O)NCC2CCCCC2)O[C@H]1CO,.,.,3,.,.,.
COc1ccc(Cc2nc3ccc(C(=O)NCC(C)(C)OC)cc3o2)cc1,.,-1,76*,-1,-1,7
NC(=O)c1ccsc1NC(=O)c1ccc(S(=O)(=O)N2CCCCC2)cc1,11,-1,100*,-13,10,-1
CC1CCN(C(=O)COC(=O)c2cccs2)CC1,0,-2,65*,3,-4,2
O=C(C[C@H]1C=C[C@H](NC(=O)Nc2cc(F)ccc2F)[C@@H](CO)O1)NCc1ccc2c(c1)OCO2,.,.,1,.,.,.
O=C(N/N=C/c1ccnc2ccccc12)c1ccccc1O,9,0,55*,-9,8,-1
Cc1noc(C)c1S(=O)(=O)Nc1ccc2c(c1)C(=O)N([C@H](C)CO)C[C@@H](C)[C@@H](CN(C)S(C)(=O)=O)O2,.,.,-1,.,.,.
COc1cc2sc(NC(=O)c3ccco3)nc2cc1Cl,3,1,52*,10,1,1
C[C@H]1CN([C@@H](C)CO)C(=O)c2cc(-c3ccncc3)cnc2O[C@H]1CN(C)C(=O)c1ccc(F)cc1,.,.,-2,.,.,.

# Compound activity from PubChem.
